Assay in all cases: DAPPL (digital affinity profiling via proximity ligation, sequencing); 10 mM Tris-HCl pH 7.5, 50 mM NaCl, 1 mM DTT, 4% glycerol, room temperature, 30 min; GST-TFs on glutathione beads, 16-mer random dsDNA library, 0.1% formaldehyde crosslink after washing; high values mean tight binding
One assay concerns the target T1, FEV (Homo sapiens, UniProt Q99581 1-238).
T1 sequence: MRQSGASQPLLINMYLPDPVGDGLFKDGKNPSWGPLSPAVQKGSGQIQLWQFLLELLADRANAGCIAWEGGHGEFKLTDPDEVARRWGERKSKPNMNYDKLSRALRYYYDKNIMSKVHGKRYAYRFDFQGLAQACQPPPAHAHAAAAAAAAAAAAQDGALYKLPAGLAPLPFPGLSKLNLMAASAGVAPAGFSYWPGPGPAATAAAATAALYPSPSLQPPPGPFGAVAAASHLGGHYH
To be noted: protein: recombinant; tags: N-terminal GST; dsDNA, one strand shown. The procedure, abridged:
(§1)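 In yeast, human transcription factors were expressed with a GST fusion, then pulled down on glutathione beads and given DNA barcodes. Pooled with a tag-only sample, they were exposed to 200 nmole of a 16-mer random double-stranded DNA library (Tris/NaCl/DTT/glycerol buffer, room temperature, 30 min), washed, crosslinked with 0.1% formaldehyde, proximity-ligated using BsaI/T4 ligase for 1 h at 37 °C, PCR-amplified and read on an Illumina NextSeq500. Each hexamer's frequency of reads for a factor, divided by the matching frequency for the tag-only sample, gives the binding signal.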

The target of the next assay is ETV5 (Homo sapiens, UniProt P41161 1-510). The following applies: protein: recombinant; tags: N-terminal GST; dsDNA, one strand shown. The gist of the method:
as §1

The target of the next assay is HSF1 (Homo sapiens, UniProt Q00613 1-529). To be noted: protein: recombinant; tags: N-terminal GST; chain copies: 3; dsDNA, one strand shown. The procedure, abridged:
as §1

The next assay deals with T2, SPIC (Homo sapiens, UniProt Q8N5J4 1-248).
T2 sequence: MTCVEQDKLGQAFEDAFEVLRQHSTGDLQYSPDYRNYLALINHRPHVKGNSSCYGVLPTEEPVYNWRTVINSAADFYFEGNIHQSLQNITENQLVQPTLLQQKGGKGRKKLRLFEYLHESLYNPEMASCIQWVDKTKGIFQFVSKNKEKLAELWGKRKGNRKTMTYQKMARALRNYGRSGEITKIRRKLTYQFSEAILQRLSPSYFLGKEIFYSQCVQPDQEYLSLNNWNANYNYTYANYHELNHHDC
The following applies: protein: recombinant; tags: N-terminal GST; dsDNA, one strand shown. The procedure, abridged: as §1

The next assay has as its target ELF4 (Homo sapiens, UniProt Q99607 1-663). To be noted: protein: recombinant; tags: N-terminal GST; dsDNA, one strand shown. The gist of the method:
as §1

For the next assay, the target named is T3, ELK4 (Homo sapiens, UniProt P28324-2 1-405).
T3 sequence: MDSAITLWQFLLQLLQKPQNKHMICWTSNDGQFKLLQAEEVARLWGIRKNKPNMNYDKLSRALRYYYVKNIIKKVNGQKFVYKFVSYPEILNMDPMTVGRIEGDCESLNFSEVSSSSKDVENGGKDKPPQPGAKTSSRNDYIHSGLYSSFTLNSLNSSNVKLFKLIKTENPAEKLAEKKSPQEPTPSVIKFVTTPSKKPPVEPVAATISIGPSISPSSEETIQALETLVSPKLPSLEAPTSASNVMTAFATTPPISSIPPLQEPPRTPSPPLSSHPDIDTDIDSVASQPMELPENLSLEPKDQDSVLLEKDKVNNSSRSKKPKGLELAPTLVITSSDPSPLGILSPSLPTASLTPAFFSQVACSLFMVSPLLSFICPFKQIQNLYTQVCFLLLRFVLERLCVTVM
The following applies: protein: recombinant; tags: N-terminal GST; dsDNA, one strand shown. The gist of the method: as §1

The next assay concerns the target T4, ETV2 (Homo sapiens, UniProt O00321 1-342).
T4 sequence: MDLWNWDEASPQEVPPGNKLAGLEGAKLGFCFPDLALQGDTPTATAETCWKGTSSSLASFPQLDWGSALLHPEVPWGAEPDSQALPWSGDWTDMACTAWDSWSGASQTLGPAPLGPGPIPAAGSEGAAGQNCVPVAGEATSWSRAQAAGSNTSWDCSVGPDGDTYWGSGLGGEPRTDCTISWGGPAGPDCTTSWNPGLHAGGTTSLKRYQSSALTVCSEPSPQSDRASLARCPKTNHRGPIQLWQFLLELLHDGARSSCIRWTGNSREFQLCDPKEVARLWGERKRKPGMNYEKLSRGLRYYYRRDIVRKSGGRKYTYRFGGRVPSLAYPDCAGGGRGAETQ
The following applies: protein: recombinant; tags: N-terminal GST; dsDNA, one strand shown. The procedure, abridged: as §1

For a further assay, the target named is T5, ELF3 (Homo sapiens, UniProt P78545 1-371).
T5 sequence: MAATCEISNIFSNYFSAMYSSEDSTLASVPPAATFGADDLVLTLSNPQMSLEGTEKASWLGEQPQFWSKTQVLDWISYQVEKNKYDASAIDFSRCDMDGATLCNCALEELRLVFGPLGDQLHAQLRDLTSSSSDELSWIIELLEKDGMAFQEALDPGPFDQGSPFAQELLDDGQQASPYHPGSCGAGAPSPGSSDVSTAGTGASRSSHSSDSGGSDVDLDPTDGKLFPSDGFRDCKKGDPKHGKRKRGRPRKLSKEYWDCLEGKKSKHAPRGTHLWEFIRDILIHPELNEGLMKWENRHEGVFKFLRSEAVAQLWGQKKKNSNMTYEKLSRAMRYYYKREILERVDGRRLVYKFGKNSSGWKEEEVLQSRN
To be noted: protein: recombinant; tags: N-terminal GST; dsDNA, one strand shown. The procedure, abridged: as §1

For another assay, the target named is CRX (Homo sapiens, UniProt O43186 1-299). The following applies: protein: recombinant; tags: N-terminal GST; dsDNA, one strand shown. The gist of the method: as §1
Chain of CRX (O43186 whole entry): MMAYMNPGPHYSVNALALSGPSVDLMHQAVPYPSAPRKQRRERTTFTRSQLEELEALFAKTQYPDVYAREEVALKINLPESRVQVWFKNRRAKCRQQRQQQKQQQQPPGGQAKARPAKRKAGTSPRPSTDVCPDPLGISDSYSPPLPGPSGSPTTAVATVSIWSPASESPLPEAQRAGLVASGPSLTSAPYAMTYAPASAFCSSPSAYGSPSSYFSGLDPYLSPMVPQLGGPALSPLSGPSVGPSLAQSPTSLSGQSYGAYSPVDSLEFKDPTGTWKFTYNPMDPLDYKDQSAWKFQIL
The next assay concerns the target ETV1 (Homo sapiens, UniProt P50549 1-477). To be noted: protein: recombinant; tags: N-terminal GST; dsDNA, one strand shown. The procedure, abridged: as §1
The target of the next assay is T6, ERF (Homo sapiens, UniProt P50548 1-548).
T6 sequence: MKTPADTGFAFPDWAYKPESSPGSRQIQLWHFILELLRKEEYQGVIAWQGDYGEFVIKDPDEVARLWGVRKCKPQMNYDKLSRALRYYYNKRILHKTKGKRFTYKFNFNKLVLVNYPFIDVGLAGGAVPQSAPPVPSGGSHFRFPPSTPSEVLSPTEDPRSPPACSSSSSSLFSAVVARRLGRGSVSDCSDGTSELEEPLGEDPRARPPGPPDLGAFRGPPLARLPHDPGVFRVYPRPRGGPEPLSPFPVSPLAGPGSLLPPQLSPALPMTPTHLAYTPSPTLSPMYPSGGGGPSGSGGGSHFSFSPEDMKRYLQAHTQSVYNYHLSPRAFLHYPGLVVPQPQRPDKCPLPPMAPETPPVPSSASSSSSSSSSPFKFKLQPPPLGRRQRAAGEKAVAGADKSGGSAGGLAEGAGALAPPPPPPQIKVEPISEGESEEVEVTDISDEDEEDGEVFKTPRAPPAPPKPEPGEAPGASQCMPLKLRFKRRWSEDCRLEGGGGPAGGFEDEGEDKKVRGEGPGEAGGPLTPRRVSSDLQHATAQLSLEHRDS
To be noted: protein: recombinant; tags: N-terminal GST; dsDNA, one strand shown. The procedure, abridged: as §1

The target in a further assay is T7, ETV3L (Homo sapiens, UniProt Q6ZN32 1-361).
T7 sequence: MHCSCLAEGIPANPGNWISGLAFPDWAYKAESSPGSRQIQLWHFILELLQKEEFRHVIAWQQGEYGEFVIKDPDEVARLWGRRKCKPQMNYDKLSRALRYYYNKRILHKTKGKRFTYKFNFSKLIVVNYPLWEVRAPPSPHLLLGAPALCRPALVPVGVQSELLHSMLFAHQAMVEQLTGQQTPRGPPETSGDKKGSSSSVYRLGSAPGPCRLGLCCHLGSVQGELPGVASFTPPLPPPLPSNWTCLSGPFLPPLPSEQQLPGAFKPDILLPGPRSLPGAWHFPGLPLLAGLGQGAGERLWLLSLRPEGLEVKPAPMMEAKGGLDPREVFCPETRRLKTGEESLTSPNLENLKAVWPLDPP
To be noted: protein: recombinant; tags: N-terminal GST; dsDNA, one strand shown. The procedure, abridged: as §1

The target in a further assay is T8, ETS2 (Homo sapiens, UniProt P15036 1-469).
T8 sequence: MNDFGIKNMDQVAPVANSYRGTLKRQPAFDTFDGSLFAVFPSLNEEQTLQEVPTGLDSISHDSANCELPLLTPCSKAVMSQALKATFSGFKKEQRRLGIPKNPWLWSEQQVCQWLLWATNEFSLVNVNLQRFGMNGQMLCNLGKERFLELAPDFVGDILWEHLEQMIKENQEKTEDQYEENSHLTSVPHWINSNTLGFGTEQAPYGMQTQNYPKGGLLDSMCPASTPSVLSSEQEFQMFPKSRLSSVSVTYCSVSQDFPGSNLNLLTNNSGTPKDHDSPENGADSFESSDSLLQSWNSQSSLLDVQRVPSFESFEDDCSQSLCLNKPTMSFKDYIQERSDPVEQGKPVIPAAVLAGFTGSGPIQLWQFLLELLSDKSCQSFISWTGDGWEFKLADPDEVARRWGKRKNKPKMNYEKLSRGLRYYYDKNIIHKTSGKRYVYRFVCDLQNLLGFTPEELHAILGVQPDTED
To be noted: protein: recombinant; tags: N-terminal GST; dsDNA, one strand shown. The procedure, abridged:
as §1

In a further assay the target is T9, SPDEF (Homo sapiens, UniProt O95238 1-335).
T9 sequence: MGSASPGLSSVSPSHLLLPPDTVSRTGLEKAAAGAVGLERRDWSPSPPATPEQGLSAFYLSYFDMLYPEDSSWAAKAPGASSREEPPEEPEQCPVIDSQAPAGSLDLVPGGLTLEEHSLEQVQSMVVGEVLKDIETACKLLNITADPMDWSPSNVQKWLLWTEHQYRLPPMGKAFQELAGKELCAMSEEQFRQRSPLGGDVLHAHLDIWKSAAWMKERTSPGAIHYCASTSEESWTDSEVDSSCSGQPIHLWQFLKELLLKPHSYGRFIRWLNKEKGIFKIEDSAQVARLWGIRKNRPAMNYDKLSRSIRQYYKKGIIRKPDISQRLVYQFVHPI
To be noted: protein: recombinant; tags: N-terminal GST; dsDNA, one strand shown. The gist of the method: as §1

For another assay, the target named is T10, ETV7 (Homo sapiens, UniProt Q9Y603 1-341).
T10 sequence: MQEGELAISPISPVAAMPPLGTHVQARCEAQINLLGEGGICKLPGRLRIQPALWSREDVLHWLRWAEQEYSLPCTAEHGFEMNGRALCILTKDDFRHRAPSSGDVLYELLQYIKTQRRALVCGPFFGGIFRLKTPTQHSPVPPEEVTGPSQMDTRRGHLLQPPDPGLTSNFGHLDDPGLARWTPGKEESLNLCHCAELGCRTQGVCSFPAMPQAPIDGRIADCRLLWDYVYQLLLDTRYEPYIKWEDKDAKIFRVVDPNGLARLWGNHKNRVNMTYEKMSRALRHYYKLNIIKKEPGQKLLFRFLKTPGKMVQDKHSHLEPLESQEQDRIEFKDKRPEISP
To be noted: protein: recombinant; tags: N-terminal GST; dsDNA, one strand shown. The procedure, abridged: as §1

A further assay concerns the target T11, ELF5 (Homo sapiens, UniProt Q9UKW6-2 1-255).
T11 sequence: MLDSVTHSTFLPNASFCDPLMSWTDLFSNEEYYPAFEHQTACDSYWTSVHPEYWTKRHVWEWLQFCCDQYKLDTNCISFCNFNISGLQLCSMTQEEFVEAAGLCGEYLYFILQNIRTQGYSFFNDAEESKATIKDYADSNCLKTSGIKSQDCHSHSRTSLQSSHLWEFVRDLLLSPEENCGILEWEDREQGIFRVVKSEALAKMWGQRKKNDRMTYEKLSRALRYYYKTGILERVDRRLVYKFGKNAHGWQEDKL
The following applies: protein: recombinant; tags: N-terminal GST; dsDNA, one strand shown. The gist of the method: as §1

A further assay deals with T12, ETV3 (Homo sapiens, UniProt P41162-2 1-143).
T12 sequence: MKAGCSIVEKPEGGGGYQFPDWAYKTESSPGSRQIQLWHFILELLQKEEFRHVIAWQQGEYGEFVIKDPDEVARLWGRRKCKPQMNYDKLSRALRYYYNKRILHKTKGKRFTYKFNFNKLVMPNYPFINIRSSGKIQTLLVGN
To be noted: protein: recombinant; tags: N-terminal GST; dsDNA, one strand shown. The gist of the method:
as §1

The next assay addresses ETV6 (Homo sapiens, UniProt P41212 1-452). The following applies: protein: recombinant; tags: N-terminal GST; dsDNA, one strand shown. The gist of the method: as §1

Chain of ETV1 (P50549 whole entry): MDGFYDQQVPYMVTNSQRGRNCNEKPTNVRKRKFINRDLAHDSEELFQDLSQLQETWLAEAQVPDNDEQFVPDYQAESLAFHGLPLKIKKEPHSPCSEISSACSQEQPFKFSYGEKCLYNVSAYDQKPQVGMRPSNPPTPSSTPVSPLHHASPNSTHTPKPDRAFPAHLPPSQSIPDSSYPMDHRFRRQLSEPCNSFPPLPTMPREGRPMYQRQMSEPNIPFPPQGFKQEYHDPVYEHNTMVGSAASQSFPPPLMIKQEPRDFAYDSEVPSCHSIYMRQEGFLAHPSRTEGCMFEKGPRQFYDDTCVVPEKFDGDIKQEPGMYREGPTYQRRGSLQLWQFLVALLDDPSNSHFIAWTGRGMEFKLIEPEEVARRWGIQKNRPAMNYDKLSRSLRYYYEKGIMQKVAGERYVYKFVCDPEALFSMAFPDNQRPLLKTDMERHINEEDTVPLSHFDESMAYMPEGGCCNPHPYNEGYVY
Chain of ETV6 (P41212 whole entry): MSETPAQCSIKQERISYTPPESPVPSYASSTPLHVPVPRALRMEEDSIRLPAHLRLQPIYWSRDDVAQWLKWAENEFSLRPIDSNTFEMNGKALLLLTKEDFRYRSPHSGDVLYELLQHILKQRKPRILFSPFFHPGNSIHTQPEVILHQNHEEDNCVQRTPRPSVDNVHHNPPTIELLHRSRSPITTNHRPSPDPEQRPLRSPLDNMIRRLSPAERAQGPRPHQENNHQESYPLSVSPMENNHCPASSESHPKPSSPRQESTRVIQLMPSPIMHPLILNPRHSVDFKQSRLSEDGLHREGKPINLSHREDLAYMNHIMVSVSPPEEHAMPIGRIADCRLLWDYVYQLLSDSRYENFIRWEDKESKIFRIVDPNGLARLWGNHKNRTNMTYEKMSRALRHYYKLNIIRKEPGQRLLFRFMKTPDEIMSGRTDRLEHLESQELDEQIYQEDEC
Chain of ELF4 (Q99607 whole entry): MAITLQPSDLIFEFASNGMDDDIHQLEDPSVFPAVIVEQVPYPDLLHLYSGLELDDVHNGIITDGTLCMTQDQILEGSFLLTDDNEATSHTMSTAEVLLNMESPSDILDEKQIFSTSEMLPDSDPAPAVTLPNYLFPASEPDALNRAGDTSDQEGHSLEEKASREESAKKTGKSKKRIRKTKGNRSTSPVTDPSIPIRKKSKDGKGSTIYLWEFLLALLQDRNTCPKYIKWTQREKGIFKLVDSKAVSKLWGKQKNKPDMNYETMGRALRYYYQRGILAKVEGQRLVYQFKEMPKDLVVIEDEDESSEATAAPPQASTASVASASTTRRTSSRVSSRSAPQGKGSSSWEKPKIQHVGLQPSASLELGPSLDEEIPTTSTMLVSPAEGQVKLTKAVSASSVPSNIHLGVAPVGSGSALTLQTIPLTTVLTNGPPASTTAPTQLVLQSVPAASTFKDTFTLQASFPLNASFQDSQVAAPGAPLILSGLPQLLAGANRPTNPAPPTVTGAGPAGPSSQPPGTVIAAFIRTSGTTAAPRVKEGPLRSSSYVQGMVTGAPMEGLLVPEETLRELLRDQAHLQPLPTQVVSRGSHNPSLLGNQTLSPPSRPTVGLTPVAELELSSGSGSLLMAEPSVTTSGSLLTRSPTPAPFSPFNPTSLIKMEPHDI
Chain of HSF1 (Q00613 whole entry): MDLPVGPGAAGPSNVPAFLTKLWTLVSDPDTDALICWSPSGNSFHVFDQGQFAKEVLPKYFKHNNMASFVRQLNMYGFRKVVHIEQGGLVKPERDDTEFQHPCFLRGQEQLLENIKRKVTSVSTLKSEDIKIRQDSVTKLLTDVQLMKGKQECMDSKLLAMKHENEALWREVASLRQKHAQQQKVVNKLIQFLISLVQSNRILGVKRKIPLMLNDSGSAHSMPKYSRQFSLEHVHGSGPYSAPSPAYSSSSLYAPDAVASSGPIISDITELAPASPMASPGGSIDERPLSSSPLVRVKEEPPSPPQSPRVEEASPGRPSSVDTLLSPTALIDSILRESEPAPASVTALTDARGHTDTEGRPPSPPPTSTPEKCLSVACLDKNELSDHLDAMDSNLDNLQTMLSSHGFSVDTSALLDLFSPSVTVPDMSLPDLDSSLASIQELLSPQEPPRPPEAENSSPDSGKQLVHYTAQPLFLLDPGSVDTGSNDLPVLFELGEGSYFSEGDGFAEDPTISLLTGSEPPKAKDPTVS
Chain of ETV5 (P41161 whole entry): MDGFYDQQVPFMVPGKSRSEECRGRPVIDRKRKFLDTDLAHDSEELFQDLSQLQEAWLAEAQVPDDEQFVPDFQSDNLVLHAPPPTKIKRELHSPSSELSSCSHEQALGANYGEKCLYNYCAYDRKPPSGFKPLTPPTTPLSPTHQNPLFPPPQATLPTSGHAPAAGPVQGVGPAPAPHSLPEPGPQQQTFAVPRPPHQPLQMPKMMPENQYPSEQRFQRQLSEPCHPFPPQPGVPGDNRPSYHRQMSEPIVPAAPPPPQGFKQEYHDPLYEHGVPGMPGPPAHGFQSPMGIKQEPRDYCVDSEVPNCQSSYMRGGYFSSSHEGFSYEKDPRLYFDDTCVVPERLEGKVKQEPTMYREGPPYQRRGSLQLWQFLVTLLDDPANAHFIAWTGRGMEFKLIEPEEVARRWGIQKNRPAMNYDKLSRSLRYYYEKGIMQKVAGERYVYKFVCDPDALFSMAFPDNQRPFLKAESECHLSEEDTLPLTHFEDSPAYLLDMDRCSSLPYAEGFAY

For the sequence TAGTTT, the binding signal in the assay with FEV was 1.09 fold enrichment (6-mer frequency, TF over GST control); in the assay with ETV5, 1.18 fold enrichment (6-mer frequency, TF over GST control); with HSF1, 1.27 fold enrichment (6-mer frequency, TF over GST control); with SPIC, 1.21 fold enrichment (6-mer frequency, TF over GST control); with ELF4 it was 1.21 fold enrichment (6-mer frequency, TF over GST control); in the assay with ELK4, 1.4 fold enrichment (6-mer frequency, TF over GST control). For the same sequence, the binding signal with ETV2 is 1.17 fold enrichment (6-mer frequency, TF over GST control); in the assay with ELF3, 1.34 fold enrichment (6-mer frequency, TF over GST control); with CRX, 1.3 fold enrichment (6-mer frequency, TF over GST control); with ETV1 it was 1.24 fold enrichment (6-mer frequency, TF over GST control); with ERF, 1.36 fold enrichment (6-mer frequency, TF over GST control); with ETV3L, 1.31 fold enrichment (6-mer frequency, TF over GST control). The binding signal is 1.19 fold enrichment (6-mer frequency, TF over GST control) in the assay with ETS2; 1.16 fold enrichment (6-mer frequency, TF over GST control) with SPDEF; 1.19 fold enrichment (6-mer frequency, TF over GST control) with ETV7; 1.18 fold enrichment (6-mer frequency, TF over GST control) with ELF5; 1.32 fold enrichment (6-mer frequency, TF over GST control) with ETV3; 1.23 fold enrichment (6-mer frequency, TF over GST control) with ETV6.

The values are drawn from PMC7862700, “An all-to-all approach to the identification of sequence-specific readers for epigenetic DNA modifications on cytosine”.
